Data: PubChem BioAssay AID1159580 (chemical genetic matrix, 2015)
Several values for one entry are separate records, joined by “and”; a condition that tells them apart may be missing. Identical values can stand only once. In all, about 5,500 compounds went through this assay and about 2,000 (36%) were called active. About 18% were inconclusive and are not listed. Rule as the data show it: active = normalized growth mostly below about 0.91 (no sharp cut-off); inconclusive = no clear call, values can overlap the other calls; inactive = mostly above about 0.92. This is one part of the list.

Assay: chemical genetic growth profiling, strain panel (AID 1159580);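 also: tested at 20 µM; growth read once vehicle control cultures reached saturation at 30 °C; 1 = growth at the plate median or of vehicle wells; lower values mean less growth of the strain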
Conditions: S. cerevisiae deletion strains, growth OD
[1] = locus YMR307W, strain GAS1, stronger effect = lower value
[2] = locus YPL241C, strain CIN2, stronger effect = lower value

Measured: normalized growth

c1ccc(CN(CC2=NCCN2)c2ccccc2)cc1
inactive: locus YAL013W, strain DEP1, stronger effect = lower value 1.01 | locus YAL021C, strain ccr4, stronger effect = lower value 0.973 | locus YAL026C, strain drs2, stronger effect = lower value 0.999 | locus YAL030W, strain snc1, stronger effect = lower value 1.01 | locus YBL061C, strain skt5, stronger effect = lower value 1.03 | locus YBR009C, strain hhf1, stronger effect = lower value 0.998 | locus YBR021W, strain FUR4, stronger effect = lower value 1.02 | locus YBR023C, strain chs3, stronger effect = lower value 1.02 | locus YBR171W, strain sec66, stronger effect = lower value 1.02 | locus YBR229C, strain ROT2, stronger effect = lower value 1 | locus YBR231C, strain swc5, stronger effect = lower value 0.999 | locus YBR279W, strain paf1, stronger effect = lower value 1.02 | locus YCL011C, strain gbp2, stronger effect = lower value 0.989 | locus YCL016C, strain dcc1, stronger effect = lower value 0.976 | locus YCL029C, strain bik1, stronger effect = lower value 1.01 | locus YCL069W, strain vba3, stronger effect = lower value 1.02 | locus YCR088W, strain abp1, stronger effect = lower value 1.01 | locus YDL005C, strain med2, stronger effect = lower value 1.01 | locus YDL035C, strain GPR1, stronger effect = lower value 1.02 | locus YDL040C, strain nat1, stronger effect = lower value 1.02 | locus YDL074C, strain BRE1, stronger effect = lower value 1.01 | locus YDL101C, strain DUN1, stronger effect = lower value 1.01 | locus YDL134C, strain PPH21, stronger effect = lower value 1.01 | locus YDL185W, strain tfp1, stronger effect = lower value 1 | locus YDL192W, strain arf1, stronger effect = lower value 1 | locus YDR001C, strain nth1, stronger effect = lower value 1.01 | locus YDR069C, strain doa4, stronger effect = lower value 1.02 | locus YDR101C, strain arx1, stronger effect = lower value 0.994 | locus YDR137W, strain rgp1, stronger effect = lower value 0.967 | locus YDR159W, strain sac3, stronger effect = lower value 1 | locus YDR162C, strain NBP2, stronger effect = lower value 1.03 | locus YDR195W, strain ref2 1.02 | locus YDR297W, strain sur2, stronger effect = lower value 1.01 | locus YDR318W, strain mcm21, stronger effect = lower value 0.992 | locus YDR334W, strain swr1, stronger effect = lower value 1.02 | locus YDR335W, strain msn5, stronger effect = lower value 1 | locus YDR388W, stronger effect = lower value 1.01 | locus YDR392W, strain spt3, stronger effect = lower value 0.961 | locus YDR502C, strain sam2, stronger effect = lower value 1 | locus YEL003W, strain gim4, stronger effect = lower value 1.03 | locus YEL037C, strain rad23, stronger effect = lower value 1.01 | locus YEL061C, strain CIN8 (second series), stronger effect = lower value 1.01 | locus YEL061C, strain CIN8, stronger effect = lower value 1.01 | locus YER015W, strain faa2, stronger effect = lower value 0.999 | locus YER016W, strain bim1, stronger effect = lower value 1.01 | locus YER110C, stronger effect = lower value 0.992 | locus YER111C, strain swi4, stronger effect = lower value 1.03 | locus YER155C, strain BEM2 (second series), stronger effect = lower value 1.04 | locus YER155C, strain BEM2, stronger effect = lower value 0.997 | locus YER167W, strain BCK2, stronger effect = lower value 1.01 | locus YFR010W, strain ubp6, stronger effect = lower value 1.02 | locus YGL078C, strain dbp3, stronger effect = lower value 0.997 | locus YGL086W, strain mad1, stronger effect = lower value 0.997 | locus YGL167C, strain pmr1, stronger effect = lower value 1.03 | locus YGL173C, strain kem1, stronger effect = lower value 1.03 | locus YGL227W, strain vid30, stronger effect = lower value 1.01 | locus YGL240W, strain doc1, stronger effect = lower value 1.04 | locus YGL248W, strain PDE1, stronger effect = lower value 1 | locus YGL253W, strain hxk2, stronger effect = lower value 1 | locus YGR135W, strain pre9, stronger effect = lower value 1 | locus YGR252W, strain gcn5, stronger effect = lower value 0.997 | locus YHR013C, strain ard1, stronger effect = lower value 0.972 | locus YHR027C, strain rpn1, stronger effect = lower value 1.02 | locus YHR030C, strain SLT2, stronger effect = lower value 1.01 and 1.02 | locus YHR079C, strain IRE1 (second series), stronger effect = lower value 0.995 | locus YHR079C, strain IRE1, stronger effect = lower value 1.03 | locus YHR094C, strain hxt1, stronger effect = lower value 1 | locus YHR129C, strain ARP1, stronger effect = lower value 1.01 | locus YHR142W, strain chs7, stronger effect = lower value 1 | locus YHR200W, strain rpn10, stronger effect = lower value 1.01 | locus YIL066C, strain RNR3, stronger effect = lower value 1.03 | locus YIL073C, strain SPO22, stronger effect = lower value 1 | locus YIL125W, strain kgd1, stronger effect = lower value 1 | locus YIR030C, strain dcg1, stronger effect = lower value 0.991 | locus YJL092W, strain hpr5, stronger effect = lower value 1.03 | locus YJL095W, strain BCK1 (second series), stronger effect = lower value 1.01 | locus YJL095W, strain BCK1, stronger effect = lower value 1.02 and 1.04 | locus YJL115W, strain asf1, stronger effect = lower value 0.999 | locus YJL129C, strain trk1, stronger effect = lower value 1.03 | locus YJL134W, strain LCB3, stronger effect = lower value 1.01 | locus YJL154C, strain vps35, stronger effect = lower value 1.01 | locus YJL164C, strain tpk1, stronger effect = lower value 0.974 | locus YJL166W, strain qcr8, stronger effect = lower value 1.03 | locus YJL168C, strain set2, stronger effect = lower value 0.993 | locus YJL187C, strain SWE1 (second series), stronger effect = lower value 1.01 | locus YJR043C, strain POL32, stronger effect = lower value 1.01 | locus YJR066W, strain TOR1, stronger effect = lower value 0.983 | locus YKL009W, strain mrt4, stronger effect = lower value 0.994 | locus YKL068W, stronger effect = lower value 1 | locus YKL085W, strain MDH1 (second series), stronger effect = lower value 1.01 | locus YKL085W, strain MDH1, stronger effect = lower value 1.01 | locus YKL160W, strain elf1, stronger effect = lower value 1.02 | locus YKR001C, strain vps1, stronger effect = lower value 0.997 | locus YKR026C, strain gcn3, stronger effect = lower value 0.97 | locus YKR091W, strain srl3, stronger effect = lower value 0.999 | locus YLL001W, strain dnm1, stronger effect = lower value 1.03 | locus YLL026W, stronger effect = lower value 1.02 | locus YLL041C, strain sdh2, stronger effect = lower value 1.01 | locus YLR027C, strain aat2, stronger effect = lower value 0.993 | locus YLR039C, strain RIC1, stronger effect = lower value 0.993 | locus YLR058C, strain SHM2, stronger effect = lower value 1.01 | locus YLR102C, strain apc9, stronger effect = lower value 0.998 | locus YLR113W, strain HOG1, stronger effect = lower value 1.04 | locus YLR221C, strain rsa3, stronger effect = lower value 1.01 | locus YLR258W, strain gsy2, stronger effect = lower value 0.992 | locus YLR262C, strain YPT6 (second series), stronger effect = lower value 1.01 | locus YLR262C, strain YPT6, stronger effect = lower value 1.04 | locus YLR268W, strain sec22, stronger effect = lower value 0.999 | locus YLR320W, strain mms22, stronger effect = lower value 0.982 | locus YLR330W, strain CHS5, stronger effect = lower value 1.01 | locus YLR342W, strain FKS1 (second series), stronger effect = lower value 1.03 | locus YLR342W, strain FKS1, stronger effect = lower value 1.02 | locus YLR357W, strain rsc2, stronger effect = lower value 1.03 | locus YLR370C, strain arc18, stronger effect = lower value 1 | locus YLR371W, strain rom2, stronger effect = lower value 1.01 | locus YLR384C, strain iki3, stronger effect = lower value 1.02 | locus YLR418C, strain cdc73, stronger effect = lower value 1.02 | locus YML016C, strain PPZ1, stronger effect = lower value 1 | locus YML032C, strain rad52, stronger effect = lower value 0.993 | locus YML120C, strain ndi1, stronger effect = lower value 1.03 | locus YML124C, strain tub3, stronger effect = lower value 0.992 | locus YMR058W, strain fet3, stronger effect = lower value 1.01 | locus YMR078C, strain ctf18, stronger effect = lower value 1 | locus YMR125W, strain sto1, stronger effect = lower value 1.01 | locus YMR129W, stronger effect = lower value 1.02 | locus YMR205C, strain PFK2, stronger effect = lower value 1.02 | locus YMR223W, strain ubp8, stronger effect = lower value 1 | locus YMR231W, strain pep5, stronger effect = lower value 1 | [1] 1.08 | locus YNL067W, strain RPL9B, stronger effect = lower value 1.02 | locus YNL071W, strain lat1, stronger effect = lower value 0.999 | locus YNL183C, strain NPR1, stronger effect = lower value 0.975 | locus YNL209W, strain ssb2, stronger effect = lower value 0.996 | locus YNL233W, strain BNI4, stronger effect = lower value 1 | locus YNL248C, strain rpa49, stronger effect = lower value 0.987 | locus YNL250W, strain rad50, stronger effect = lower value 0.992 | locus YNL271C, strain bni1, stronger effect = lower value 0.995 | locus YNL298W, strain CLA4, stronger effect = lower value 1.01 | locus YNL307C, strain MCK1, stronger effect = lower value 1 | locus YNL322C, strain KRE1 (second series), stronger effect = lower value 1.01 | locus YNR049C, strain mso1, stronger effect = lower value 1.01 | locus YNR052C, strain pop2, stronger effect = lower value 0.996 | locus YOL012C, strain htz1 0.89 | locus YOL147C, strain pex11, stronger effect = lower value 1 | locus YOR001W, strain rrp6, stronger effect = lower value 1.02 | locus YOR061W, strain CKA2, stronger effect = lower value 1.01 | locus YOR069W, strain VPS5, stronger effect = lower value 1 | locus YOR070C, strain gyp1, stronger effect = lower value 1 | locus YOR080W, strain dia2, stronger effect = lower value 1.01 | locus YOR083W, strain WHI5, stronger effect = lower value 1.02 | locus YOR106W, strain vam3, stronger effect = lower value 1.03 | locus YOR136W, strain idh2, stronger effect = lower value 1 | locus YOR144C, strain elg1, stronger effect = lower value 0.998 | locus YOR184W, strain ser1, stronger effect = lower value 1.01 | locus YOR231W, strain MKK1, stronger effect = lower value 1.06 | locus YOR265W, strain rbl2, stronger effect = lower value 1.01 | locus YOR270C, strain vph1, stronger effect = lower value 0.988 | locus YOR290C, strain snf2, stronger effect = lower value 0.969 | locus YOR316C, strain cot1, stronger effect = lower value 1 | locus YPL051W, strain arl3, stronger effect = lower value 1.03 | locus YPL078C, strain atp4, stronger effect = lower value 1.04 | locus YPL106C, strain sse1, stronger effect = lower value 0.998 | locus YPL240C, strain hsp82, stronger effect = lower value 0.97 | [2] 1.01 | locus YPL256C, strain CLN2, stronger effect = lower value 1.06 | locus YPR119W, strain clb2, stronger effect = lower value 0.991 | locus YPR141C, strain kar3, stronger effect = lower value 1 | locus YPR163C, strain tif3, stronger effect = lower value 1.01 | locus YPR167C, strain met16, stronger effect = lower value 0.996 | strain wtn01, stronger effect = lower value 0.99

c1ccc2cc(CC3=NCCN3)ccc2c1
inactive: locus YAL040C, strain CLN3, stronger effect = lower value 1.01 | locus YCL061C, strain MRC1 (second series), stronger effect = lower value 1 | locus YDR363W, strain ESC2, stronger effect = lower value 1.02 | locus YER002W, strain NOP16, stronger effect = lower value 0.998 | locus YGR078C, strain PAC10, stronger effect = lower value 1.01 | [1] 1 | locus YNL128W, strain TEP1, stronger effect = lower value 1 | locus YNL153C, strain GIM3, stronger effect = lower value 0.982 | locus YNL175C, strain NOP13, stronger effect = lower value 1.01 | locus YNL197C, strain WHI3, stronger effect = lower value 1.02 | locus YNL224C, strain SQS1, stronger effect = lower value 1.01 | locus YOR083W, strain WHI5 (second series), stronger effect = lower value 1 | locus YPL055C, strain LGE1, stronger effect = lower value 1.01 | [2] 0.996
